# Test results published in PubChem BioAssay (NCATS).
# Inconclusive results are not listed. Entries that show only a call come without a potency. Activity calls are given as the source filed them. Calls come from the whole dose curve.
# Assay: Natriuretic polypeptide receptor (hNpr1) antagonism - Pilot counterscreen GloSensor control cell line (AID 1347045)
# Details: HEK293 cGMP GloSensor cells, SNP-stimulated luminescence, 20 min; series mostly up to 38.3 µM
# Description: F. Fan, B. F. Binkowski, B. L. Butler, P. F. Stecha, M. K. Lewis, K. V. Wood, Novel genetically encoded biosensors using firefly luciferase. ACS Chem Biol 3, 346-351 (2008).
# PROTOCOL TABLE (as described by Inglese J, Shamu CE and Guy RK. 2007)
# SEQUENCE No. (e.g., 1, 2, 3, etc.); […] (e.g., Cells, Incubation, Reagent, etc.); VALUE and DESCRIPTION.
# 1. Cells. Seed 1500 HEK293 cGMP-sensor cells per well in 4uL into Greiner 1536-well white/solid bottom high base, TC plates.
# 2. Incubation. Incubate plated cells at 37C in 5% CO2, 95% RH overnight.
# 3. Reagent. Add 1uL per well GloSensor reagent from Promega (2% final concentration) or CO2 independent media vehicle control to respective columns of Greiner 1536-well plates.
# 4. Incubation. Incubate plated cells at room temperature for 2 h, protect from light.
# 5. Compounds. Library compounds and DMSO vehicle control added at 23nL per well, transferred by Pin Tool.
# 6. Incubation. Incubate plated cells for 30 min. at room temperature, protect from light.
# 7. Detector. GloSensor baseline pre-read luminescence measured using CCD-based camera (Viewlux).
# 8. Compound. Add 1uL of sodium nitroprusside (SNP) to 50 uM final concentration to stimulate soluble guanylyl cyclase (GC) or CO2 independent media as vehicle control.
# 9. Incubation. Incubate treated cells at room temperature for 20 min., protect from light.
# 10. Detector. GloSensor post-SNP luminescence measured using CCD-based camera (Viewlux).
# NOTES (numbers refer to Sequence numbers above; values are from representative experiments)
# 1. HEK293 cells expressing GIP/pGS-40F were grown to 85-95% confluence (48-72 h) in T175 culture flasks (CO2 independent media supplemented with 10% FBS, 1% Pen/Strep antibiotics, and 1 ug/mL puromycin). Trypsinize and harvest cells from T175 culture flasks and filter through 40 um cell strainer. Cells counted with Invitrogen Countess (30,000,000 - 50,000,000 cells/flask).
# 2. Cells incubated for 24 h. at 37C in 95% RH incubator with metal lid having gas-exchange holes.
# 3. Prepare GloSensor Reagent (Promega): Reconstitute GloSensor luciferase substrate by adding 8.2mL Hepes buffer to 250mg substrate, mix well, protect from light and stored at -80C. Prepare a fresh 12% GloSensor solution in CO2 independent supplemented plating media (see above). Mix well and store at ambient temperature, protected from light. 1uL 12% GloSensor Luciferase Reagent added (2% final concentration) to respective columns of 9 x 1536-well Greiner plate with BioRaptr, 1uL CO2 independent plating media added to respective columns as vehicle control with BioRaptr.
# 4. Cells incubated for 2 h. at ambient temperature, protected from light with metal lid having gas-exchange holes.
# 5. 23nL of LOPAC128 library compounds (7 plates) or DMSO vehicle control transferred to 9 Greiner white/solid bottom high base, TC plates in 7 interplate 1:5 titrations (see Yasgar, A. et al. 2008) with Pintool. Two of the 9 plates are DMSO-only in compound field at beginning and end of compound library-treated plates.
# 6. Cells incubated for 30-50 min. at ambient temperature protected from light with metal lid having gas-exchange holes.
# 7. Read GloSensor + Antagonist/Compound baseline Luminescence on the ViewLux [Exposure, 30 s; Gain, High; Speed, Slow; Binning, 2X]
# 8. SNP solution prepared at 500 mM (in H2O) stock concentration. From this a working dilution was prepared at 300 uM in CO2 Independent media. 1uL of 300 uM SNP (50 uM final concentration) or CO2 Independent media vehicle control dispensed into respective columns of 9 x Greiner 1536-well white/solid bottom, tissue culture plates with BioRaptr.
# 9. Cells incubated for 20 min. at ambient temperature, protected from light with metal lid having gas-exchange holes.
# 10. Read final luminescence on the ViewLux. [Exposure, 30 s; Gain, High; Speed, Slow; Binning, 2X.]
# […]
row,Structure (SMILES),Potency
1,C[N+](C)(C)CCOC(N)=O,inactive
2,CN(C)C(=O)Oc1ccc[n+](C)c1,inactive
3,Cc1nnc(SCC2=C(C(=O)O)N3C(=O)[C@@H](NC(=O)Cn4cnnn4)[C@H]3SC2)s1,inactive
4,Cc1scc2c1N(C(=O)CN1CCN(C)CC1)c1ccccc1NC2=O,inactive
5,CCn1ccnc1CC1COc2ccccc2O1 (stereo not given),inactive
6,COc1ccc2c(c1OC)C(=O)O[C@@H]2[C@H]1c2c(cc3c(c2OC)OCO3)CCN1C,inactive
7,CCCNC(C)C(=O)Nc1ccccc1C (stereo not given),inactive
8,CN(C)CCCN1c2ccccc2Sc2ccccc21,inactive
9,O=C(CCNNC(=O)c1ccncc1)NCc1ccccc1,inactive
10,NC(N)=NC(=O)Cc1c(Cl)cccc1Cl,inactive
11,C[N+](C)(C)CCCCCCCCCC[N+](C)(C)C,inactive
12,CCCCNC(=O)NS(=O)(=O)c1ccc(C)cc1,inactive
13,CCN1CCC[C@H]1CNC(=O)c1c(O)c(Cl)cc(Cl)c1OC,inactive
14,CCN(CC)CCCN(c1ccccc1)C1Cc2ccccc2C1,inactive
15,COc1cc2c(cc1OC)-c1cc(=Nc3c(C)cc(C)cc3C)n(C)c(=O)n1CC2,inactive
16,COCCc1ccc(OCC(O)CNC(C)C)cc1 (stereo not given),inactive
17,CCCOc1ccccc1-c1nc2n[nH]nc2c(=O)[nH]1,inactive
18,CCN1CCc2nc(N)oc2CC1,inactive
19,CN1C[C@H](C(=O)N[C@]2(C)O[C@@]3(O)[C@@H]4CCCN4C(=O)[C@H](Cc4ccccc4)N3C2=O)C[C@@H]2c3cccc4[nH]cc(c34)C[C@H]21,inactive
20,Nc1c2c(nc3ccccc13)CCCC2O (stereo not given),inactive

row,Structure (SMILES),Potency
1,CC1=NS(=O)(=O)c2cc(Cl)ccc2N1,inactive
2,Brc1c(NC2=NCCN2)ccc2nccnc12,inactive
3,C[N+](C)(C)CCOC(=O)CCC(=O)OCC[N+](C)(C)C,inactive
4,CCn1cc(C(=O)O)c(=O)c2cc3c(cc21)OCO3,inactive
5,CN(C)C/C=C(/c1ccc(Br)cc1)c1cccnc1,inactive
6,CC(C)(C)NCC(O)c1cc(O)cc(O)c1 (stereo not given),inactive
7,CNC1(C)C2CCC(C2)C1(C)C (stereo not given),inactive
8,COC(=O)[C@@H](N)Cc1ccc(O)c(O)c1,inactive
9,Nc1nc(N)c2nc(-c3ccccc3)c(N)nc2n1,inactive
10,CC(C)(Oc1ccc(CCNC(=O)c2ccc(Cl)cc2)cc1)C(=O)O,inactive
11,Fc1ccc(C(c2ccc(F)cc2)N2CCN(C/C=C/c3ccccc3)CC2)cc1,inactive
12,CNCCCN1c2ccccc2CCc2ccccc21,inactive
13,C[C@@H](O)[C@H]1C(=O)N2C(C(=O)O)=C(SCCN=CN)C[C@H]12,inactive
14,Cc1ccc(S(=O)(=O)NC(=O)NN2CCCCCC2)cc1,inactive
15,c1ccc2c(c1)CCCC2C1=NCCN1 (stereo not given),inactive
16,CC(N=C(NC#N)Nc1ccncc1)C(C)(C)C (stereo not given),inactive
17,CC(C)COCC(CN(Cc1ccccc1)c1ccccc1)N1CCCC1 (stereo not given),inactive
18,OCCN1CCN(CCCN2c3ccccc3C=Cc3ccccc32)CC1,inactive
19,CCn1nc(C(=O)O)c(=O)c2cc3c(cc21)OCO3,inactive
20,COc1ccc(CCN(C)CCCC(C#N)(c2cc(OC)c(OC)c(OC)c2)C(C)C)cc1OC (stereo not given),inactive
